High-throughput results as filed in PubChem.
Most compounds without a hit are left out; they make up all but 5.5% or so of the library.
VP16 counter – inhibits Gal4-VP16 luciferase reporter, ROR gamma counter-screen | Drosophila S2 Gal4-VP16 UAS-luciferase, luminescence, 20 h | Potency, µM (doses to about 53.6 µM), usual class: inhibitors | hit rate 3.5% among 310,000 | AID 2546;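 further: Gal4-VP16 expression switched on by copper sulfate through the metallothionein promoter; nearly all actives have a fitted effect of over 50% in size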
RORg inh – ROR gamma (mouse) transcription inhibition. Drosophila S2 Gal4-RORgamma UAS-luciferase reporter, 20 h. Potency, µM (top dose mostly 53.6 µM), actives largely listed as inhibitors. P51450. hit rate 5.4% among 310,000; further: nearly all actives have a fitted effect of over 60% in size
Target sequence (P51450 whole entry, looked up, the tested form may be a part): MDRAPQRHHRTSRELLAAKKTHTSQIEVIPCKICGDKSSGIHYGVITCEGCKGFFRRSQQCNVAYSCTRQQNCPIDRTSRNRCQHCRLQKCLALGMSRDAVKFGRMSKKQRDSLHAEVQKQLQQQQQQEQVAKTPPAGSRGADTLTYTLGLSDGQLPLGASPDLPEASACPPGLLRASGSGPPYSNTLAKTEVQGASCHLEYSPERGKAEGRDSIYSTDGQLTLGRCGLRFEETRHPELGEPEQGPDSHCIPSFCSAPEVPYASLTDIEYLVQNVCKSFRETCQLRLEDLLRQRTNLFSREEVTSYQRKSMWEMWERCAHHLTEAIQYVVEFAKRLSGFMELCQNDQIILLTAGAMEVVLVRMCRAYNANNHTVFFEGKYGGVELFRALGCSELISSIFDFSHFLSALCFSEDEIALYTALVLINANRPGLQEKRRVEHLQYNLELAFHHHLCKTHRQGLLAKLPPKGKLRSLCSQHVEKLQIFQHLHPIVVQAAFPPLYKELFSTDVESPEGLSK
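Compounds are pin-transferred onto Drosophila Schneider cells expressing a copper-inducible Gal4–ROR gamma transactivation domain fusion. After 1 hr, copper sulfate is added to 700 uM final; luciferase is read 20 hr later.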
uPA generation – blocks generation of uPA at the cell surface. cell surface uPA generation assay, qHTS. Potency, µM (doses to about 38.3 µM), most hits filed as inhibitors. hit rate 0.31% among 330,000; active means well fitted inhibition curve with a large enough effect; inconclusive means small, poorly fitted or top-dose-only effect; inactive means no such curve, though single readings can be large or run the other way; tested in mouse RAW 264.7 cells; further: nearly all actives have a fitted effect of over 55% in size
Integrin act MD – activates integrin-mediated alleviation for muscular dystrophy. alpha7betagal myoblasts, beta-gal FDG fluorescence, 48 h. Potency, µM (top dose mostly 38.3 µM), most hits filed as activators. hit rate 0.064% among 350,000. AID 624291; further: nearly all actives have a fitted effect of over 60% in size
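Alpha7betagal+/- myoblasts (passage 13) were plated 16-24 hr, then exposed to compounds (1:260 dilution of DMSO stock) for 48 hours at 37C. After MPER lysis, β-galactosidase reporter activity was read as FDG fluorescence (ex 480/em 540) after 30 minutes.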
Mito fusion act – mitochondrial division inhibition or fusion activation; S. cerevisiae fusion-defective mutant growth rescue, CellTiterGlo 48 h; Potency, µM (titrated, usually from 46.1 µM), hits mostly activators; hit rate 0.23% among 320,000; AID 485298; further: nearly all actives have a fitted effect of over 45% in size
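Yeast fusion mutant, YPEG (non-fermentable carbon), compound, 48 h at 37C non-permissive; CellTiterGlo added, 10 min RT, luminescence read. Rescued growth = division inhibition.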
Chronic BCR inh – blocks chronic active B-cell receptor signaling | ABC-DLBCL IkBa-CBG/CBR reporter, luminescence ratio, 4 h | Potency, µM (series often up to 46.1 µM), usual class: inhibitors | hit rate 0.05% among 340,000; active means well fitted inhibition curve with a large enough effect in the signal ratio, with a control signal flat, not every such curve was filed as active; inconclusive means small, poorly fitted or top-dose-only effect, or effect the other way, or a change in a side signal; the % refers to the signal ratio
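Doxycycline induced both beetle luciferases in TMD8 lymphoma cells; IKK-driven degradation limits the IkappaBalpha-fused green signal, while red luminescence normalises for cell number and nonspecific effects. Compounds tested up to 46 uM, 4 hrs.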
Large screens that a line does not name were inactive. Unless noted, the call rests on the fitted dose curve; in most records, active means well fitted curve in the direction sought with a large enough effect; inconclusive means small, poorly fitted or top-dose-only effect, or another doubt; inactive means no such curve, though single readings can be large; an effect the other way counts as inactive or inconclusive.

CCCC(=O)NC(=S)Nc1cccc(C(C)=O)c1	VP16 counter inconclusive, RORg inh 10µM
CN1CCN(C(c2ccc(Cl)cc2)c2cc(Cl)c3cccnc3c2O)CC1 (centres undefined)	VP16 counter 1.4µM, RORg inh 3.2µM, Mito fusion act inconclusive, Chronic BCR inh inconclusive
CCOc1ccc(-c2cc(C(=O)N3CCN(c4ccc(C)cc4)C(C)C3)c3ccccc3n2)cc1 (centres undefined)	none (no result: VP16 counter, RORg inh, uPA generation, Integrin act MD, Mito fusion act)
CC(=O)N1CCC2(CCCN(c3ccccc3)C2)CC1	none (no result: uPA generation, Integrin act MD, Mito fusion act, Chronic BCR inh)
O=C(Cc1ccccc1)N/N=C/c1ccc[nH]1	RORg inh 12.6µM, Integrin act MD inconclusive
Cc1ccc(SCc2c(C(=O)N/N=C/c3ccc(C)o3)nnn2-c2nonc2N)cc1	none (no result: VP16 counter, RORg inh, uPA generation, Mito fusion act, Chronic BCR inh)
CC(=O)c1cccc(NC(=O)c2ccc3c(c2)CCN3S(=O)(=O)c2ccccc2)c1	VP16 counter 13µM, RORg inh inconclusive, Chronic BCR inh inconclusive
COc1ccc(COC(=O)N/N=C2/C[C@@H](O)[C@@H](O)[C@@H]3[C@@H]4C(=O)N(C(C)(C)C)C(=O)[C@H]4CC[C@H]23)cc1	none (no result: uPA generation, Integrin act MD, Mito fusion act, Chronic BCR inh)
N#CC(c1ccccc1)c1cccc(Cl)n1 (centres undefined)	none
O=C(NC(=S)NCCN1CCOCC1)c1ccccc1Cl	none
Cc1ccc(NC(=O)/C=C/c2ccc([N+](=O)[O-])s2)cc1	VP16 counter inconclusive, RORg inh inconclusive, Chronic BCR inh inconclusive
CCN(CC)S(=O)(=O)c1ccc(/C(O)=C(\C#N)c2nc3ccccc3n2C)cc1	VP16 counter 5.62µM, RORg inh 2.82µM, Chronic BCR inh inconclusive
Cc1ccccc1C(=O)NNC(=O)C12CC3CC(CC(C3)C1)C2	none
Cc1ccc(NC(=S)N2CCC(c3ccc(C)cc3)C2)cc1 (centres undefined)	VP16 counter 20µM, RORg inh 10µM, Integrin act MD inconclusive
Cc1cc(C(=O)N/N=C/c2ccc(OCc3ccccc3)cc2)c(C)o1	RORg inh inconclusive, Chronic BCR inh inconclusive
CC(=O)N1CC(C)Oc2ccc(S(=O)(=O)Nc3ccc(Cl)cn3)cc21 (centres undefined)	none
CCOC(=O)C(=CNc1cc(C)ccc1-n1cccc1)C(=O)OCC	none
COc1ccc2sc(N(CCCN(C)C)C(=O)c3nc4ccccc4s3)nc2c1	none
CCN(CC(=O)NC(c1ccccc1)c1ccccc1)Cc1nc2ccccc2c(=O)[nH]1	VP16 counter 11µM, RORg inh 2.5µM
O=C(NNC(=S)Nc1ccc(Cl)c(Cl)c1)c1cccc([N+](=O)[O-])c1	Chronic BCR inh inconclusive
NNc1nc2ccccc2nc1C(F)(F)F	none
Cc1ccc2nc(-c3ccccc3)cn2c1	VP16 counter 2.82µM, RORg inh 1.58µM, Chronic BCR inh inconclusive
CC(=C/c1ccccc1)/C=N/NC(=O)c1ccccn1	VP16 counter 10µM, RORg inh 8.9µM, Chronic BCR inh inconclusive
O=C(N/N=C/c1cccs1)c1c[nH]c2ccccc12	RORg inh inconclusive, Chronic BCR inh inconclusive
CC(Oc1ccc(Cl)cc1)C(=O)NNC(=S)NC(=O)c1ccco1 (centres undefined)	VP16 counter inconclusive, RORg inh 13µM, Chronic BCR inh inconclusive
Nc1nonc1-n1nnc(C(=O)N/N=C/c2cccc(F)c2)c1CN1CCCCCC1	none (no result: VP16 counter, RORg inh, Mito fusion act, Chronic BCR inh)
COc1ccc(-c2csc(NC3OC(=O)c4c3ccc(OC)c4OC)n2)cc1OC (centres undefined)	VP16 counter 7.9µM, RORg inh 3.5µM, Chronic BCR inh inconclusive
CCOc1cc(/C=N/NC(=S)Nc2ccccc2C(F)(F)F)ccc1OCC(=O)N1CCOCC1	VP16 counter 1.4µM, RORg inh 1.4µM, Chronic BCR inh inconclusive
CCC(=O)N1CCc2cc(Br)cc(S(=O)(=O)N3CCCCC3CC)c21 (centres undefined)	Mito fusion act inconclusive
CCCn1c(-c2ccc(F)cc2)nc2c(NCCCN(CCO)CCO)nc(C)nc21	none (no result: uPA generation, Integrin act MD, Mito fusion act, Chronic BCR inh)
CC(=O)n1cc(/C=N/NC(=O)c2ccccc2O)c2ccccc21	VP16 counter 3.55µM, RORg inh 2.82µM, Chronic BCR inh inconclusive
O=C(/C=C\c1ccc2c(c1)OCO2)CC1(O)C(=O)Nc2ccccc21 (centres undefined)	Chronic BCR inh inconclusive
COc1cc2cc(CCCOC(=O)c3cccc(Br)c3)oc(=O)c2cc1OC	none (no result: VP16 counter, RORg inh)
COC(=O)C(CCSC)NS(=O)(=O)c1ccccc1Br (centres undefined)	none (no result: uPA generation, Integrin act MD, Mito fusion act, Chronic BCR inh)
CN1c2ccsc2/C(=N/NC(=O)c2c(F)cccc2F)CS1(=O)=O	VP16 counter 5µM, RORg inh 3.2µM
O=C1C=CC(=O)N1c1ccc(O)cc1	VP16 counter inconclusive, RORg inh 13µM, Chronic BCR inh inconclusive
CC(C)(C)OC(=O)CNC(=O)c1nc[nH]c1C(=O)NCc1ccccc1	VP16 counter inconclusive, RORg inh 7.1µM
CC1=CC(C)(C)NC(=S)N1c1ccc(C)cc1	VP16 counter 3.5µM, RORg inh 1.6µM
Cc1[nH]c(=O)c(C#N)c(C)c1Cc1ccc(Cl)cc1Cl	Chronic BCR inh inconclusive
CCN1CCCc2cc(CN(CCN3CCOCC3)C(=S)Nc3cccc(Cl)c3)ccc21	RORg inh 7.1µM
Cc1cc(Cl)ccc1NC(=S)N1CCN(Cc2ccccc2)CC1	VP16 counter 13µM, RORg inh 11µM, Chronic BCR inh inconclusive
CCC(Sc1nc2cc3c(cc2c(=O)n1CCCC(=O)NCc1ccc2c(c1)OCO2)OCO3)C(=O)NCCCOC (centres undefined)	none (no result: VP16 counter, RORg inh, uPA generation, Integrin act MD, Mito fusion act)
O=C(c1cc(-c2ccc(Br)cc2)on1)N1CCOCC1	VP16 counter inconclusive, RORg inh 10µM, Chronic BCR inh inconclusive
Cc1ccc(C(=O)/C=C2\NCCNC2=O)cc1	RORg inh inconclusive, Chronic BCR inh inconclusive
O=C(NCCC1=CCCCC1)c1ccc([N+](=O)[O-])cc1	VP16 counter inconclusive, RORg inh inconclusive, Chronic BCR inh inconclusive
COC(=O)c1ccccc1NC(=S)NC(=O)c1ccccc1C	VP16 counter inconclusive, RORg inh 7.9µM, Chronic BCR inh inconclusive
COc1cccc(N2CCN(C(=S)Nc3cccc(C)c3)CC2)c1	RORg inh 7.1µM
CC(C)CC1(C)N=C(c2ccccc2)C(=S)N1 (centres undefined)	VP16 counter 2.82µM, RORg inh 2.82µM
N#C/C(=C/c1cn(-c2ccccc2)nc1-c1cccc(OCc2ccc(F)cc2)c1)C(=O)NCCCn1ccnc1	VP16 counter 11µM, RORg inh inconclusive
CC(C)Oc1ccc(C(=O)Nc2nnc(C3=COCCO3)o2)cc1	none (no result: VP16 counter, RORg inh)
CC(C)NC(=S)NN=C1c2ccccc2-c2ccccc21	VP16 counter inconclusive, RORg inh 7.94µM, Chronic BCR inh inconclusive
